This is an account of results in PubChem BioAssay.

The structures appear in SMILES notation. Calls of active or inactive are those of the source.

One assay has as its target Albumin (Bos taurus) (UniProt P02769). Kind of assay: bovine serum albumin binders on microarray, profiling panel, artefact control for SMM control protein annotation, biochemical, small-molecule microarray, Alexa647 label, 635/667 nm fluorescence (AID 1118).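 Further: score merges 667 nm emission intensity and signal-to-noise per printed compound spot.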 Particulars: BSA-A647 binding, fluorescence 635 nm, higher = more signal.
The nature of assay [1]: small-molecule microarray binders of probe aXIP, primary screen, biochemical, NeuroSMM set, 635/667 nm fluorescence (AID 1119).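 Further: probe is the protein aXip251-270 applied at 1 µg/mL to compound-printed slides; binding of probe to printed compounds measured as 667 nm fluorescence plus signal to noise.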 The note with it: higher = more signal, called active from +8 up or from −8 down.
Assay [2] can be described thus: small-molecule binders of probe aNOTCH3, primary screen, biochemical, small-molecule microarray, 635/667 nm fluorescence (AID 1120).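 Further: probe is a biotin-tagged antibody raised against NOTCH3 rather than NOTCH3 protein; score merges spot fluorescence near 667 nm with spot signal to noise.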 Particulars: higher = more signal.
A short description of assay [3]: small-molecule binders of probe aNOTCH2, primary screen, biochemical, small-molecule microarray, 635/667 nm fluorescence (AID 1121).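 Further: score merges feature fluorescence read at 667 nm with its signal to noise.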 Particulars: higher = more signal.
In assay [4] the target is Carbonic anhydrase 2 (Homo sapiens) (UniProt P00918). Kind of assay: CAII small-molecule binders, profiling panel, biochemical, small-molecule microarray, Alexa647-labelled CAII (AID 1122). Particulars: CAII-A647 binding fluorescence, higher = more signal.
Assay [5] is described as follows: COS7 lysate on small-molecule microarray, probe aHis, 635 nm (AID 1123).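 Further: z-score combines 667nm fluorescence intensity with signal-to-noise per printed compound spot.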 Particulars: COS7 cell lysate, fluorescence, higher = more signal.
Assay [6] is described as follows: compound binding in COS7 lysate, probe aLAP1, primary screen, cell lysate, small-molecule microarray (AID 1124).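 Further: lysate comes from COS7 cells expressing LAP1 and is applied at 0.3 µg/mL; score merges spot fluorescence near 667 nm with signal-to-noise over triplicate slides.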 Particulars: probe aLAP1, fluorescence, higher = more signal.
A further assay deals with Sam68 (KHDRBS1). Kind of assay: Sam68 small-molecule binders, primary screen, biochemical, small-molecule microarray, 635 nm fluorescence (AID 1125).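 Further: score merges 667 nm channel intensity with signal to noise over triplicate slides.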 Particulars: small-molecule microarray binding, higher = more signal.
Assay [7] has as its system Chordin-like protein 2 (CHRDL2). Kind of assay: CHRDL2 small-molecule binders, primary screen, biochemical, small-molecule microarray, 635 nm fluorescence (AID 1126).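 Further: printed compound slides probed with Chrdl2 protein at 4 µg/mL for 1 h at 4 C; score merges 667 nm emission intensity with signal to noise over three replicate slides.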 The note with it: small-molecule microarray binding, fluorescence 635 nm; higher = more signal.
For assay [8], the target named is Concanavalin-A (Canavalia ensiformis) (UniProt P02866). Kind of assay: ConA small-molecule binders, primary screen, artefact control for SMM control protein annotation, biochemical, small-molecule microarray, Alexa647 label, 635 nm (AID 1127).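 Further: z combines 667 nm emission intensity with signal-to-noise across three replicate slides.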 The note with it: ConA-A647 binding fluorescence, higher = more signal.
Assay [9] can be described thus: anti-His antibody binders, primary screen, artefact control for SMM control protein annotation, biochemical, small-molecule microarray, 635 nm fluorescence (AID 1128).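 Further: score merges feature fluorescence with signal-to-noise for each printed compound spot.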 The note with it: anti-His Alexa647 antibody binding, higher = more signal.
Assay [10] has as its system Human papillomavirus type 1a E7 protein (residues 1-88). Kind of assay: HPV1a E7 small-molecule binders, primary screen, biochemical, small-molecule microarray, residues 1-88, 635 nm (AID 1129). Particulars: small-molecule microarray binding, fluorescence 635 nm; higher = more signal.
Assay [11] concerns the target Focal adhesion kinase 1 (Homo sapiens) (UniProt Q05397). Kind of assay: small-molecule microarray binders of FAK, primary screen, biochemical, 635/667 nm fluorescence, BSA, DTT (AID 1130).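 Further: composite of spot emission at 667 nm and signal to noise over triplicate slides.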 Particulars: PTK2 binding, 635 nm fluorescence, higher = more signal.
For assay [12], the system named is Fibrinogen (Alexa647-labelled). Kind of assay: fibrinogen binders on compound microarrays, profiling panel, artefact control for SMM control-protein annotation, biochemical, small-molecule microarray, 635/667 nm fluorescence (AID 1131).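 Further: z-score merges 667 nm fluorescence with per-spot signal-to-noise over triplicate slides.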 Particulars: fibrinogen-A647 binding fluorescence, higher = more signal.
For assay [13], the target named is Follistatin (Homo sapiens) (UniProt P19883). Kind of assay: follistatin binders on small-molecule microarrays, primary screen, biochemical, small-molecule microarray, 635/667 nm fluorescence (AID 1132). The note with it: FST binding, 635 nm fluorescence, higher = more signal.
Assay [14] deals with Fibroblast growth factor 2 (Homo sapiens) (UniProt P09038). Kind of assay: FGF2 binders on small-molecule microarrays, primary screen, biochemical, small-molecule microarray, 635/667 nm fluorescence (AID 1133). The note with it: small-molecule microarray binding, FGF2, fluorescence 635/667; higher = more signal.
Assay [15] in a line: mitochondrial membrane potential change in A549 cells, profiling panel, cell-based, JC-1 fluorescence, basal, 24 h, 100 nL (AID 1138).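 Further: A549 lung adenocarcinoma cells under basal conditions with no added stimulus; test concentration not given here.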 The note with it: higher = more signal.
The next assay relates to Lefty1. Kind of assay: Lefty1 binders on small-molecule microarrays, primary screen, biochemical, small-molecule microarray, 635/667 nm fluorescence (AID 1139). Particulars: small-molecule microarray binding, fluorescence 635/667; higher = more signal.
Assay [16] deals with wheat germ agglutinin (Triticum aestivum), Alexa647-labelled. Kind of assay: wheat germ agglutinin binders on compound microarrays, profiling panel, artefact control for SMM control-protein annotation, biochemical, small-molecule microarray, 635/667 nm fluorescence (AID 1140).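 Further: score merges 667 nm feature emission with signal to noise over triplicate slides.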 The note with it: WGA-A647 binding, 635 nm fluorescence, higher = more signal.
The target of assay [17] is Luciferin 4-monooxygenase (Photinus pyralis) (UniProt P08659). Kind of assay: firefly luciferase enzyme inhibitors, primary screen, biochemical, luminescence, purified enzyme, 2006 set (AID 1141).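 Further: cell-free assay with purified firefly luciferase at 100 ng per well in PBS; test concentration not given here.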 The note with it: SteadyGlo luminescence, 30 min, higher = more signal, called active from +8 up or from −8 down.
Chain of Luciferin 4-monooxygenase (Photinus pyralis) (P08659 whole entry, looked up): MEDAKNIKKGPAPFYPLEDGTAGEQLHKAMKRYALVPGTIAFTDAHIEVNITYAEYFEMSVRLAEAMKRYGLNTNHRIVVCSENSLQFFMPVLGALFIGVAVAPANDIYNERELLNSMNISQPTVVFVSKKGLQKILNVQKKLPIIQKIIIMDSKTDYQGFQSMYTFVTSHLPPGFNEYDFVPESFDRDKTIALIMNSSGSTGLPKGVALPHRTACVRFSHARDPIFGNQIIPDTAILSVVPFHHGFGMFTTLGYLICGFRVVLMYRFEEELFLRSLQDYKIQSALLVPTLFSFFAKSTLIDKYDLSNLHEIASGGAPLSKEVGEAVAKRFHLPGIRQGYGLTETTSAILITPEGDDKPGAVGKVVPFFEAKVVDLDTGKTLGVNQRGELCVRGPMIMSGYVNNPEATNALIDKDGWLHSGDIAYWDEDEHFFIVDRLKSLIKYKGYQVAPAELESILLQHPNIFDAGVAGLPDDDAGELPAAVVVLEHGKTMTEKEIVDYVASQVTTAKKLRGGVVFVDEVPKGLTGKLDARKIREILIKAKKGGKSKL

Chain of Follistatin (Homo sapiens) (P19883 whole entry, looked up): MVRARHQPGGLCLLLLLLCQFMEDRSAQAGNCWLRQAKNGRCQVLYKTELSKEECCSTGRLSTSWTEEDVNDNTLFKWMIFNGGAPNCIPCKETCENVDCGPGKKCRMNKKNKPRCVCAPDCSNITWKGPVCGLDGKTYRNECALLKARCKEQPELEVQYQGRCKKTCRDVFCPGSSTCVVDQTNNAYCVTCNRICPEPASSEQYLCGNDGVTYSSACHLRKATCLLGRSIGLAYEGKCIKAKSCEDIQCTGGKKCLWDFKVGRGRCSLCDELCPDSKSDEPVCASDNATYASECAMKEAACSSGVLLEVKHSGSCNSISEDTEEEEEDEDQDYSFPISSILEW
Chain of Fibroblast growth factor 2 (Homo sapiens) (P09038 whole entry, looked up): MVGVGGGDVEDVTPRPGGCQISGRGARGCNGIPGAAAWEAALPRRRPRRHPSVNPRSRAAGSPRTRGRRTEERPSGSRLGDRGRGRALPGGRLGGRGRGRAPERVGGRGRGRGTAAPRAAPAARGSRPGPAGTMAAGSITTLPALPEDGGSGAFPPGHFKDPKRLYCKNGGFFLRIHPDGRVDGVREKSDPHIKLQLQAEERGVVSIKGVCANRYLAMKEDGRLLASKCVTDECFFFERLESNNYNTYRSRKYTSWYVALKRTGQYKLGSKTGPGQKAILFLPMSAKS
Chain of Focal adhesion kinase 1 (Homo sapiens) (Q05397 whole entry, looked up): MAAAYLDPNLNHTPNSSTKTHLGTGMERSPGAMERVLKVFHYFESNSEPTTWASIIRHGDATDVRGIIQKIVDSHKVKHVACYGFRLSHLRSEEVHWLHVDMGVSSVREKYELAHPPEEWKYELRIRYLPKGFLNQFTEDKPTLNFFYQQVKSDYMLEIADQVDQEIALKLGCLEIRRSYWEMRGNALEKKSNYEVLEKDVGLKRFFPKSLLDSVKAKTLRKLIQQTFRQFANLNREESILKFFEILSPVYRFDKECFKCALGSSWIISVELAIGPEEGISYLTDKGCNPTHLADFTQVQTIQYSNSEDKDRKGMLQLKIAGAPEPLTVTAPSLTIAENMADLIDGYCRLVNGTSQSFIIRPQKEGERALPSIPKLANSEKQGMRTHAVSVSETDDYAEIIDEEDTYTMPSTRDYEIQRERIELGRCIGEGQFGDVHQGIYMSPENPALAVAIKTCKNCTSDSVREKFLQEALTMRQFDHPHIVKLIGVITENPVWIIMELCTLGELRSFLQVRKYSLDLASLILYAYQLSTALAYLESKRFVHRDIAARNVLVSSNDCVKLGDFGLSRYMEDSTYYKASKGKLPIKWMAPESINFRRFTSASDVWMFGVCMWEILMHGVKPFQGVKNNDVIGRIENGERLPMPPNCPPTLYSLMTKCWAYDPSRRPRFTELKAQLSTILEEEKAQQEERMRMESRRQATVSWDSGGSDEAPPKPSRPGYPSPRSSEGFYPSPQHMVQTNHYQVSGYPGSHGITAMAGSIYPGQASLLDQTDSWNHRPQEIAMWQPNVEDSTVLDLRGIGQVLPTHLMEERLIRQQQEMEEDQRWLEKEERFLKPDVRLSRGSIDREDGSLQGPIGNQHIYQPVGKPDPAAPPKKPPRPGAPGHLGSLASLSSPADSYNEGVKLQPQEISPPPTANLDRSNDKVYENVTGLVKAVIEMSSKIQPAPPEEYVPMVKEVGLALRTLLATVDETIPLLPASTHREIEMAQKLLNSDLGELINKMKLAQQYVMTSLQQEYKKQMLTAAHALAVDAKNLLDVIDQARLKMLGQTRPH
Chain of Concanavalin-A (Canavalia ensiformis) (P02866 whole entry, looked up): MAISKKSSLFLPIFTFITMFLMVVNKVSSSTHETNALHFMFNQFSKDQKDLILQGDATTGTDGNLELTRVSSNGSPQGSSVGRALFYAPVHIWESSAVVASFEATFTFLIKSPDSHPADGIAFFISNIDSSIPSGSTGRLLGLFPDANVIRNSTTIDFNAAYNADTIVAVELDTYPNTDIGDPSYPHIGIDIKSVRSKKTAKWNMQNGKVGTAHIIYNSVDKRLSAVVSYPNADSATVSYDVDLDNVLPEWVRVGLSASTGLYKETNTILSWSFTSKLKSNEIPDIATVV
Chain of Albumin (Bos taurus) (P02769 whole entry, looked up): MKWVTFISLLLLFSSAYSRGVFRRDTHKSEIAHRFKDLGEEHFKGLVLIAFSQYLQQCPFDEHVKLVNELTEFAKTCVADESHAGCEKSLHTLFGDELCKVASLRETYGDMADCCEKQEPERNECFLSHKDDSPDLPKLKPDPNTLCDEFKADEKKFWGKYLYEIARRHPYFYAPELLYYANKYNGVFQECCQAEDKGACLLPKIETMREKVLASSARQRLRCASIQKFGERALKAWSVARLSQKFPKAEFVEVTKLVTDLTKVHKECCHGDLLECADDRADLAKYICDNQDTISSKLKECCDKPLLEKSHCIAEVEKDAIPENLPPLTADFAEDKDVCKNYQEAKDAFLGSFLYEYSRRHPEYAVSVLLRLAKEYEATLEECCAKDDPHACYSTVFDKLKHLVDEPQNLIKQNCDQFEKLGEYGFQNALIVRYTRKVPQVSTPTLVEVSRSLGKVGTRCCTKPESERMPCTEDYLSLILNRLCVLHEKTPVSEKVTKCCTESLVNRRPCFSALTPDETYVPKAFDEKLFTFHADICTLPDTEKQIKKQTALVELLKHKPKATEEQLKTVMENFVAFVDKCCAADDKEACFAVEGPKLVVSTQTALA

Consider `CC1CC/C=C\[C@H]2OC34C=CCN(Cn5nnc6ccccc65)C(=O)[C@H]3N(CCCCCO)C(=O)[C@@H]4C2C(=O)O1` (stereo not given in full), for which the composite z-score in the assay with Albumin (Bos taurus) is -1.22; in assay [2], -0.236; in [3] it was -0.106; in assay [4], 0.548; in assay [5], 0.737; in assay [6], 0.434. Further, the composite z-score in the assay with Sam68 (KHDRBS1) is 0.479; in assay [7] it was -1.75; in [8] it was -0.845; in [9], 0.429; in [10] it was -1.48; in assay [11] it was -0.281. The composite z-score was -2.26 in assay [12]; -1.16 in assay [13]; -1.69 in assay [14]; -0.425 in the assay with Lefty1; 1.24 in assay [16]. For the same compound, in assay [1], the composite Z-score is 0.19 (inactive). For the same compound, the z-score was 0.114 in assay [15] and 0.932 (inactive) in assay [17].

With `C=CC[C@]12N=C(c3ccc(OCCCO)cc3)O[C@H]1c1ccccc1N(CCS(=O)(=O)c1ccccc1)C2=O`, the composite z-score with Albumin (Bos taurus) was 0.922; in assay [2] it was -0.0728; in [3] it was -0.0692; in assay [4], 0.727; in assay [5], 1.12; in assay [6], 0.486. Moreover, the composite z-score with Sam68 (KHDRBS1) stood at 1.3; in assay [7], 0.873; in [8], 1.18; in assay [9] it was 1.66; in [10], 1.23; in [11], 0.472. In addition, the composite z-score turned out to be 0.971 in [12]; 1.15 in assay [13]; 1.38 in assay [14]; 1.05 in the assay on Lefty1; 0.97 in [16]. Besides, in assay [1], the composite Z-score is 0.526 (inactive). For the same compound, the results for the z-score in assay [15] and in assay [17] were 0.337 and -12.4 (active), respectively.

On to `COc1ccc([C@H]2C[C@H]3C(Br)=C[C@@]2(CO)C(=O)[C@]32CO2)cc1`, for which the composite z-score is -0.613 in the assay with Albumin (Bos taurus); -0.103 in assay [2]; -0.0684 in assay [3]; 0.0574 in [4]; -0.128 in assay [5]; 0.289 in assay [6]. The composite z-score in the assay with Sam68 (KHDRBS1) was -0.318; in assay [7] it was 0.282; in assay [8], 0.178; in assay [9], -0.436; in [10], -0.99; in [11] it was 0.125. The composite z-score in assay [12] is 0.281; in assay [13] it was -0.0737; in [14] it was -0.441; with Lefty1 it was -0.271; in assay [16] it was 0.138. The composite Z-score in [1] was -0.0805 (inactive). Further, the values for the z-score in [15] and in assay [17] were -0.592 and 0.601 (inactive), respectively.

With `COc1ccc(CCNC(=O)[C@@]2(c3ccc([N+](=O)[O-])cc3)CC(=O)N(CC34CC5CC(CC(C5)C3)C4)[C@@H]2c2ccc(CO)cc2I)cc1`, the composite z-score with Albumin (Bos taurus) was -0.367; in assay [2], -0.332; in assay [3] it was -0.214; in assay [4], 0.0976; in [5] it was 2.27; in assay [6], 0.283. The composite z-score with Sam68 (KHDRBS1) came out at 0.925; in assay [7], 0.394; in [8], 0.834; in [9], 1.35; in assay [10] it was 1.17; in assay [11], 0.458. Further, the composite z-score in [12] is 0.478; in [13] it was 1.39; in [14], 1.37; in the assay on Lefty1, 0.881; in assay [16], 0.913. Besides, the composite Z-score in assay [1] was -0.355 (inactive). Also, the results for the z-score in assay [15] and in assay [17] were -1.36 and 0.641 (inactive), respectively.

Take `C#CCN1[C@@H](Cc2ccc(O)cc2)C(=O)O[C@H](Cc2ccccc2)[C@@H]1/C=C/C1CC1`: the composite z-score with Albumin (Bos taurus) is -0.545; in assay [2], 0.14; in assay [3] it was -0.14; in [4] it was 0.117; in assay [5], -0.225; in assay [6], 0.472. Besides, the composite z-score in the assay with Sam68 (KHDRBS1) was -0.329; in assay [7] it was 0.498; in assay [8] it was -0.457; in assay [9] it was -0.0341; in [10], -0.521; in [11] it was -0.102. Besides, the composite z-score in assay [12] is 0.123; in assay [13], 0.623; in assay [14], 0.571; with Lefty1, 0.165; in [16], -0.202. For the same compound, the composite Z-score in assay [1] was 0.228 (inactive). In addition, the z-score in [15] is -1.76; in [17], -0.407 (inactive).
